Measured values published in PubChem BioAssay.

What follows are compounds tested against Voltage-gated potassium channel subunit beta-2 (Rattus norvegicus) (UniProt P62483) (assay: inhibitors of rat Kvbeta2 reductase activity – biochemical, NADPH fluorescence, primary screen (AID 622;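 note: slope of raw intensity against log time taken from 70 to 1610 s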)). Conditions: recombinant KvBeta, 4-cyanobenzaldehyde reduction, at 10 µM, hits give high values.
Voltage-gated potassium channel subunit beta-2 (Rattus norvegicus), sequence (P62483 whole entry, looked up): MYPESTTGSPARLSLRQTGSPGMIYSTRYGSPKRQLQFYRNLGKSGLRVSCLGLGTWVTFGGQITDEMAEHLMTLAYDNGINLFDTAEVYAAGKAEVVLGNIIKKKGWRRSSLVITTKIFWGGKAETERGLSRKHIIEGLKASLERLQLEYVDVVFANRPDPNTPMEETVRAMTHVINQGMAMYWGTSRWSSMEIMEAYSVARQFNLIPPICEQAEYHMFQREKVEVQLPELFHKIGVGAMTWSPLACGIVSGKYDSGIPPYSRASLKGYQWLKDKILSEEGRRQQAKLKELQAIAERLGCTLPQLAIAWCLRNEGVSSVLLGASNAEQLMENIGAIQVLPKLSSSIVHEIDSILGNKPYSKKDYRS

Fluorescence slope, inactive:
Cc1cc(C)n(S(=O)(=O)/C=C/c2ccccc2)n1 -0.475
N#Cc1nc(-c2ccc(F)cc2)oc1N1CCCC1 -0.348
CCOC(=O)c1[nH]c2ccc(C)cc2c1N=CN(CC)CC -0.474
Cn1c(NCCCO)nc2c1c(=O)n(Cc1ccccc1F)c(=O)n2C -0.512
C=CCOc1ccc(/C(O)=C2/C(=O)C(=O)N(CCCN3CCOCC3)C2c2ccc(OC)cc2)cc1 (stereo not given) -0.455
CCOc1ccc2c(c1)n([O-])c1c([n+]2=O)CCCC1 -0.4
CCCC(=O)N1CCc2[nH]c3ccccc3c2C1 -0.485
CCN(CC)c1nc(N2CCOCC2)c(C#N)c2c1CN(C)CC2 -0.43
CN1C(=O)C2(c3ccccc31)C1CCCC=C1C(C#N)=C(N)C2(C#N)C#N (stereo not given) -0.472
Cc1sc(-n2c(C)ccc2C)c(C#N)c1C -0.505
CCN(CC)CCN1C(=O)C(O)=C(C(C)=O)C1c1ccc(OC)c(OC)c1 (stereo not given) -0.445
CCOC(=O)C(C(=O)OCC)N(C#N)c1nc(SC)nc(N(C)C)n1 -0.457
CCSc1nnc(NC(=O)C(C)(C(F)(F)F)C(F)(F)F)s1 -0.49
CC(C)=CCC(C)(C)CNC(=O)NC1CCCCC1 -0.459
CCCOC(=O)CSC1=C(C#N)C(c2ccc3c(c2)OCO3)CC(=O)N1 (stereo not given) -0.487
COc1ccc(N2CC(=O)N(c3ccc(OC)c(OC)c3)CC2=O)cc1OC -0.477
CCCCCCOc1ccc(C(=O)n2cnc(N)n2)cc1 -0.508
CCSc1nc2sc3c(c2c2nnc(SCC(=O)NCc4ccco4)n12)CCCC3 -0.399
C=CCc1cccc(CNc2nc3ccccc3n2C(C)C)c1O -0.502
O=C(Nc1ccc(N2CCN(C(=O)c3ccccc3)CC2)c(Cl)c1)c1ccc(Br)o1 -0.431
COc1ccc(NC(=O)c2c(C)cc(=O)oc2C)c(OC)c1 -0.454
Cc1c(C)[n+](=O)c2c(n1[O-])CCC2 -0.343
COC(=O)CCc1c(C)[nH]c(=S)[nH]c1=O -0.521
CCOC(=O)C1=C(N)n2c(s/c(=C\c3cccnc3)c2=O)=C(C(=O)OC)C1c1cccnc1 (stereo not given) -0.501
COc1ccc(CNc2oc(COc3ccc(Cl)cc3)nc2C#N)cc1 -0.474
CC1(C)Cc2[nH]c(=O)c(C#N)cc2CS1 -0.435
COc1ccccc1C1CC(c2ccc(Cl)cc2)Nc2nc(N)nn21 (stereo not given) -0.459
CCOC(=O)C(C)Oc1ccc2c(C)cc(=O)oc2c1C(C)=O (stereo not given) -0.459
CCC1(C)Cc2c(sc(NC(=O)CCC(=O)O)c2C#N)CO1 (stereo not given) -0.382
Cc1cc(C)n(CC(=O)c2ccccc2)c(=O)c1C#N -0.432
COc1cccc(Cn2c(NCc3ccccn3)nc3c2c(=O)n(C)c(=O)n3C)c1 -0.5
O=C(NCCCN1CCOCC1)C1(c2ccccc2)CCOCC1 -0.501
O=C(NCc1ccco1)c1ccc(=O)[nH]n1 -0.539
CC(NC(=O)CSc1nc2c(cc1C#N)CN(C)CC2)c1ccccc1 (stereo not given) -0.429
COc1cccc(C(=O)OC2CCCN(C)C2)c1 (stereo not given) -0.457
Cn1c(=O)[nH]c(=O)c2c1nc(N1CCN(c3cccc(Cl)c3)CC1)n2CCCc1ccccc1 -0.442
CCOC(=O)c1[nH]c2ccc(OC)cc2c1NC(=O)CCN1CCCC(C)C1 (stereo not given) -0.351
O=C(NCc1ccccc1)C1C(=O)N(Cc2ccccc2)C(=O)C1C1(O)CCCC1 (stereo not given) -0.508
COC(=O)c1ccccc1NC(=O)C1COc2ccccc2O1 (stereo not given) -0.465
CCOC(=O)c1[nH]c2ccccc2c1N=CN(CC)CC -0.472

Each compound was assayed against Voltage-gated potassium channel subunit beta-2 (Rattus norvegicus) (UniProt P62483) (assay: enhancers of rat Kvbeta2 NADPH turnover – biochemical, NADPH fluorescence, primary screen (AID 623;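 active = NADPH fluorescence slope more negative than the mean of all samples by about 3 SD, 99.7% confidence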;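 note: fluorescence intensity change per second fitted from 20 to 320 s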)). Conditions: Recombinant KvBeta, NADPH fluorescence decrease slope, 10 min; at 10 µM; hits give low values.

NADPH fluorescence slope, inactive:
Cc1cc(C)n(S(=O)(=O)/C=C/c2ccccc2)n1 -0.000103
N#Cc1nc(-c2ccc(F)cc2)oc1N1CCCC1 -9.4e-06
CCOC(=O)c1[nH]c2ccc(C)cc2c1N=CN(CC)CC -7.5e-05
Cn1c(NCCCO)nc2c1c(=O)n(Cc1ccccc1F)c(=O)n2C -3.1e-05
C=CCOc1ccc(/C(O)=C2/C(=O)C(=O)N(CCCN3CCOCC3)C2c2ccc(OC)cc2)cc1 (stereo not given) -0.000145
CCOc1ccc2c(c1)n([O-])c1c([n+]2=O)CCCC1 -0.000101
CCCC(=O)N1CCc2[nH]c3ccccc3c2C1 -2.8e-05
CCN(CC)c1nc(N2CCOCC2)c(C#N)c2c1CN(C)CC2 -0.000217
CN1C(=O)C2(c3ccccc31)C1CCCC=C1C(C#N)=C(N)C2(C#N)C#N (stereo not given) -1.9e-05
Cc1sc(-n2c(C)ccc2C)c(C#N)c1C -9.6e-05
CCN(CC)CCN1C(=O)C(O)=C(C(C)=O)C1c1ccc(OC)c(OC)c1 (stereo not given) -4.1e-05
CCOC(=O)C(C(=O)OCC)N(C#N)c1nc(SC)nc(N(C)C)n1 -5e-05
CCSc1nnc(NC(=O)C(C)(C(F)(F)F)C(F)(F)F)s1 -6.3e-05
CC(C)=CCC(C)(C)CNC(=O)NC1CCCCC1 -0.000111
CCCOC(=O)CSC1=C(C#N)C(c2ccc3c(c2)OCO3)CC(=O)N1 (stereo not given) -6.2e-05
COc1ccc(N2CC(=O)N(c3ccc(OC)c(OC)c3)CC2=O)cc1OC -5.2e-05
CCCCCCOc1ccc(C(=O)n2cnc(N)n2)cc1 -7.5e-05
CCSc1nc2sc3c(c2c2nnc(SCC(=O)NCc4ccco4)n12)CCCC3 -1.1e-05
C=CCc1cccc(CNc2nc3ccccc3n2C(C)C)c1O -9.2e-05
O=C(Nc1ccc(N2CCN(C(=O)c3ccccc3)CC2)c(Cl)c1)c1ccc(Br)o1 -2.9e-05
COc1ccc(NC(=O)c2c(C)cc(=O)oc2C)c(OC)c1 -3.9e-05
Cc1c(C)[n+](=O)c2c(n1[O-])CCC2 -2.3e-05
COC(=O)CCc1c(C)[nH]c(=S)[nH]c1=O -2.4e-05
CCOC(=O)C1=C(N)n2c(s/c(=C\c3cccnc3)c2=O)=C(C(=O)OC)C1c1cccnc1 (stereo not given) 1.7e-05
COc1ccc(CNc2oc(COc3ccc(Cl)cc3)nc2C#N)cc1 -3.7e-05
CC1(C)Cc2[nH]c(=O)c(C#N)cc2CS1 -0.000124
COc1ccccc1C1CC(c2ccc(Cl)cc2)Nc2nc(N)nn21 (stereo not given) -0.000104
CCOC(=O)C(C)Oc1ccc2c(C)cc(=O)oc2c1C(C)=O (stereo not given) -4.7e-05
CCC1(C)Cc2c(sc(NC(=O)CCC(=O)O)c2C#N)CO1 (stereo not given) -5.7e-05
Cc1cc(C)n(CC(=O)c2ccccc2)c(=O)c1C#N -4.1e-05
COc1cccc(Cn2c(NCc3ccccn3)nc3c2c(=O)n(C)c(=O)n3C)c1 -7.9e-05
O=C(NCCCN1CCOCC1)C1(c2ccccc2)CCOCC1 -2.1e-05
O=C(NCc1ccco1)c1ccc(=O)[nH]n1 -4.2e-05
CC(NC(=O)CSc1nc2c(cc1C#N)CN(C)CC2)c1ccccc1 (stereo not given) -3.9e-05
COc1cccc(C(=O)OC2CCCN(C)C2)c1 (stereo not given) -8.4e-05
Cn1c(=O)[nH]c(=O)c2c1nc(N1CCN(c3cccc(Cl)c3)CC1)n2CCCc1ccccc1 -6.2e-05
CCOC(=O)c1[nH]c2ccc(OC)cc2c1NC(=O)CCN1CCCC(C)C1 (stereo not given) -1.8e-05
O=C(NCc1ccccc1)C1C(=O)N(Cc2ccccc2)C(=O)C1C1(O)CCCC1 (stereo not given) -2.1e-05
COC(=O)c1ccccc1NC(=O)C1COc2ccccc2O1 (stereo not given) -5.2e-05
CCOC(=O)c1[nH]c2ccccc2c1N=CN(CC)CC -5.6e-05
